Data reported in PubChem BioAssay (NCATS).
Inconclusive results are not listed. Where a call stands in place of a potency, no number is given. Calls of active or inactive are those of the source. Calls come from the whole dose curve; as a rule, active = well fitted inhibition curve with a large enough effect; inconclusive = small, poorly fitted or top-dose-only effect; inactive = flat fitted curve, though single readings scatter. Where a SMILES comes first, the peptide text is derived from it. [ ]: non-standard residue; d: D form. pGlu = O=C1CC[C@@H](C(=O)O)N1; Thz = O=C(O)[C@@H]1CSCN1

Each molecule was assayed on CP203 (assay: qHTS profiling for inhibitors of Plasmodium falciparum proliferation (AID 504749; note: nearly all actives have a fitted effect of over 60% in size)). Conditions: P. falciparum in erythrocytes, SYBR Green DNA, 72 h; series mostly up to 28.7 µM.
Description: NIH National Institute of Allergy and Infectious Diseases [NIAID] NIH Chemical Genomics Center [NCGC] MLPCN Grant: None Assay Provider: Xinzhuan Su, NIAID NCGC Assay Overview: Plasmodium falciparum is a virulent malarial parasite that kills 1-2 million people worldwide each year. Transmitted by mosquitoes, the sporozoite form of the parasite enters the blood stream to infect hepatocytes, where they become merozoites that infect red blood cells (erythrocytes). Within erythrocytes, merozoites begin a […] cycle of growth and division, after which the parasite is released to infect new red blood cells. Gametocytes, which form within erythrocytes as well, circulate in the bloodstream and are ingested by the mosquito, thereby completing the life cycle. To profile malarial isolates for differential chemical responses and to identify inhibitors of malarial growth, an assay that measures P. falciparum growth and replication within erythrocytes was employed. This assay uses a DNA binding fluorescent dye (SYBR Green) to detect parasite DNA following cell lysis. Because mature erythrocytes lack DNA, only Plasmodium-derived DNA is detected.
NCGC Assay Protocol Summary: The SYBR Green viability assay was adapted from a method described previously (Plouffe et al., 2008). For screening 3 ul culture medium was dispensed into 1536 well black clear bottom plates (Aurora Biotechnologies) using a Multidrop Combi (Thermo Fisher Scientific Inc.), 23 nL compounds in DMSO were added by a pin tool (Kalypsys), and 5 ul of erythrocytes infected with P. falciparum (0.3% parasitemia, 2.5% hematocrit final concentration) were added. The plates were incubated at 37 C in a humidified incubator in 5% CO2 for 72 h, and 2 ul lysis buffer (20 mM Tris HCl, 10 mM EDTA, 0.16% saponin, 1.6% triton X, 10X SYBR Green I supplied as 10,000X […] by Invitrogen) was added to each well. The plates were mixed for 25 sec with gentle shaking and incubated overnight at room temperature in the dark. The following morning, fluorescence intensity at 485(14) nm excitation and 535(25) nm emission wavelengths was measured on an EnVision (Perkin Elmer) plate reader. Plate reads were normalized relative to the control inhibitor (0.29 uM artemisinin) and vehicle (DMSO) wells present on each plate and then corrected by an algorithm using vehicle-only control plates at the beginning and end of the compound plate stack.
Potency is the fitted concentration of half-maximal effect.

SMILES | Potency
O=C1CC[C@@H](C(=O)N2CSC[C@H]2C(=O)O)N1 ([pGlu]-[Thz]-OH) | inactive
C#C[C@]1(O)CC[C@H]2[C@@H]3CCc4cc(O)ccc4[C@H]3CC[C@@]21C | inactive
CCOc1ccc2nc(S(N)(=O)=O)sc2c1 | inactive
Cc1cc(O)c2ccccc2c1O | inactive
Nc1cc(-c2ccncc2)c[nH]c1=O | inactive
N=c1ccn2c(n1)O[C@H]1[C@H](O)[C@@H](CO)O[C@H]12 | inactive
CCCOC(=O)c1ccc(O)cc1 | inactive
COc1ccc(/C=C/C(=O)Nc2ccccc2C(=O)O)cc1OC | inactive
CN1[C@@H]2CC[C@H]1CC(OC(=O)C(CO)c1ccccc1)C2 (stereo not given in full) | inactive
CCCSc1ccc2nc(NC(=O)OC)[nH]c2c1 | inactive
COc1cc(/C=C/C(=O)N2CCN(CC(=O)N3CCCC3)CC2)cc(OC)c1OC | inactive
O=C(O)Cc1ccc(-c2ccccc2)cc1 | inactive
C=CC(N)CCC(=O)O (stereo not given) | inactive
CC(=O)[C@]1(O)Cc2c(O)c3c(c(O)c2[C@@H](O[C@H]2C[C@H](N)[C@H](O)[C@H](C)O2)C1)C(=O)c1c(O)cccc1C3=O | 9.53 µM (active)
c1ccc2sc(SN3CCOCC3)nc2c1 | inactive
Cc1ccc(O)c(-n2nc3ccccc3n2)c1 | inactive
CC1OC1P(=O)(O)O (stereo not given) | inactive
CCC1C(=O)OCC1Cc1cncn1C (stereo not given) | inactive
CC1(C)S[C@@H]2[C@H](NC(=O)[C@H](NC(=O)N3CCN(S(C)(=O)=O)C3=O)c3ccccc3)C(=O)N2[C@H]1C(=O)O | inactive
O=C(Nc1ccc(C(=O)O)c(O)c1)c1ccccc1 | inactive

SMILES | Potency
CCCCCCCCCCCCCCCCCC(=O)O | inactive
CC1(C)[C@@H](O)CC[C@]2(C)[C@H]3C(=O)C=C4[C@@H]5C[C@@](C)(C(=O)O)CC[C@]5(C)CC[C@@]4(C)[C@]3(C)CC[C@@H]12 | inactive
O=C(O)COc1ccc(C(=O)c2cccs2)c(Cl)c1Cl | inactive
CCCCCCOc1ccccc1C(N)=O | inactive
Cc1[nH]cnc1CN1CCc2c(c3ccccc3n2C)C1=O | inactive
C=C(Nc1ccc(OCC)cc1)Nc1ccc(OCC)cc1 | inactive
COc1cc(CNC(=O)CCCC/C=C/C(C)C)ccc1O | inactive
COc1cc2c3cc1Oc1cc(ccc1O)C[C@@H]1c4c(cc(OC)c(O)c4Oc4ccc(cc4)C[C@@H]3N(C)CC2)CC[N+]1(C)C | inactive
Cc1c(Nc2ncccc2C(=O)O)cccc1C(F)(F)F | inactive
O=C(/C=C/c1ccccc1)NCCO | inactive
Cc1ccccc1CNc1ncnc2c1ncn2C1OC(CO)C(O)C1O (stereo not given) | inactive
CN(C)c1ccc(C(=C2C=CC(=[N+](C)C)C=C2)c2ccccc2)cc1 | 10.7 µM (active)
CC(N)C(=O)OC(C)(C)Cc1ccc(Cl)cc1 (stereo not given) | 12 µM (active)
CCCCCC[C@@H](O)C/C=C\CCCCCCCC(=O)O | inactive
CN1[C@@H](CC(=O)c2ccccc2)CCC[C@H]1C[C@H](O)c1ccccc1 | inactive
C=CCCCCCCCCC(=O)O | inactive
Cc1ccc(C(=O)c2ccc(CC(=O)O)n2C)cc1 | inactive
O=C(O)[C@H](O)[C@@H](O)[C@H](O)[C@H](O)CO | inactive
CCOC(=O)c1ccccc1O | inactive
Cc1nc2ccccc2n1Cc1ccc(Cl)cc1 | inactive
